Bioassay records: PubChem BioAssay, National Center for Advancing Translational Sciences (NCATS)
EPAC1 ag – agonists of human EPAC1. O95398. EPAC1 agonist qHTS, biochemical assay; response scale: 100% = response to 6.5 mM cAMP. Potency, µM (highest dose often 154 µM), most hits filed as activators. 0.073% of 360,000 active. AID 720707; also: nearly all actives have a fitted effect of over 60% in size
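Compounds were pinned as a concentration titration into mixtures of EPAC1 (100 nM), BODIPY-GDP-loaded Rap1B (250 nM) and GDP (50 uM). After 5 min at room temperature, fluorescence was followed for 30 min; activity was scaled to 6.5 mM cAMP.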
EPAC1 antagonist – EPAC1 (human) antagonism. AID 720709. EPAC1 GEF assay, Rap1b-BODIPY-GDP exchange fluorescence. O95398. Potency, µM (doses to about 115 µM), most hits filed as inhibitors. 0.14% of 360,000 active; also: nearly all actives have a fitted effect of over 50% in size
EPAC2 antagonist – EPAC2 (human) antagonism; Q8WZA2; EPAC2 GEF exchange of Rap1B-BODIPY-GDP, fluorescence; Potency, µM (titrated, usually from 114 µM), most hits filed as inhibitors; 0.18% of 360,000 active; AID 720708; also: nearly all actives have a fitted effect of over 45% in size
EPAC2 ag – agonists of human EPAC2 (RAPGEF4); EPAC2 activation, biochemical qHTS; response scale: 100% = 6.5 mM cAMP response; AID 720711; Potency, µM (series often up to 154 µM), actives largely listed as activators; Q8WZA2; 0.079% of 360,000 active; also: nearly all actives have a fitted effect of over 50% in size
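Compounds were added across a concentration range to EPAC2 (100 nM), RAP1B-BODIPY-GDP (250 nM) and GDP (50 uM). After 5 min at room temperature, fluorescence was recorded at 5-min intervals for 30 min.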
USP1 inh – blocks the human USP1/UAF1 deubiquitinase complex; recombinant USP1/UAF1, Ub-Rhodamine cleavage fluorescence; Potency, µM (doses to about 57.1 µM), hits mostly inhibitors; 0.23% of 390,000 active; also: nearly all actives have a fitted effect of over 60% in size
Target sequence (O94782 whole entry, looked up): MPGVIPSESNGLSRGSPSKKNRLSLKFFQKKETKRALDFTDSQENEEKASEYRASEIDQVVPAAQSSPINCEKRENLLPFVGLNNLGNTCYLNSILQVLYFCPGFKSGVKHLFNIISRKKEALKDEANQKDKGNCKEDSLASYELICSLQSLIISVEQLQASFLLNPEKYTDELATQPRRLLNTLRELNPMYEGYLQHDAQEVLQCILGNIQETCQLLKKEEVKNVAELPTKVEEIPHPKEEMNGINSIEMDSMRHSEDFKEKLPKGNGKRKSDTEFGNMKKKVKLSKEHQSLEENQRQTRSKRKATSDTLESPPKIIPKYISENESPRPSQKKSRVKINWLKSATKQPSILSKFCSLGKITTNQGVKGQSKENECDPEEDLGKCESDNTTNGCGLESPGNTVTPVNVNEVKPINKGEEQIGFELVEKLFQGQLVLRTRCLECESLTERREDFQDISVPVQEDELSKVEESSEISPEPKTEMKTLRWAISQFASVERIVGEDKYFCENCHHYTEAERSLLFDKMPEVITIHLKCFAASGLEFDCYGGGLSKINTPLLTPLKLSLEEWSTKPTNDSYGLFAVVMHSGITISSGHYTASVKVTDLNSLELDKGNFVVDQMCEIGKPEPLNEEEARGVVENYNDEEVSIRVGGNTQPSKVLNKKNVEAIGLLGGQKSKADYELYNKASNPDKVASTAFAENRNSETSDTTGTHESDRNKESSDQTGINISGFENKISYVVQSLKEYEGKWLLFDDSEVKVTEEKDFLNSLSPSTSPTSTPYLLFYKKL
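In this screen, compounds sit with the deubiquitinase complex (1nM) for 15 min at room temperature before Ub-Rho is added at 150nM final. Fluorescence rise is then followed for 6 reads every 60 seconds.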
Of the large screens only hits and unclear results are named; the others gave an inactive call; ! = not confirmed by another sample. This is a sample that favours compounds with a hit; in the whole collection about 0.49% have one here. Calls follow the shape of the dose curve; as a rule, active = well fitted curve in the direction sought with a large enough effect; inconclusive = small, poorly fitted or top-dose-only effect, or another doubt; inactive = no such curve, though single readings can be large; an effect the other way counts as inactive or inconclusive.

COc1ccccc1N1CCN(c2ccc3c(c2)S(=O)(=O)c2cccc(C(=O)NCC4CC4)c2C3=O)CC1	EPAC1 antagonist 22.4µM, EPAC2 antagonist inconclusive
O=C1/C(=C/c2ccco2)Oc2c1ccc(O)c2CN1CCCCC1	EPAC1 ag inconclusive, USP1 inh 32µM
O=S(=O)(N=C1C=CC(=NS(=O)(=O)c2ccccc2)c2ccccc21)c1ccccc1	USP1 inh 28µM
NC1=CC(=O)C(=O)c2ccccc21	USP1 inh 15.8µM
CC1CCN(c2ccc3c(c2)S(=O)(=O)c2cccc(C(=O)NC4CCCCC4)c2C3=O)CC1	EPAC1 ag 28.2µM, EPAC2 ag 50.1µM, USP1 inh inconclusive
O=C1C(C2=C(O)c3ccccc3C2=O)=Nc2ccccc21	EPAC2 antagonist inconclusive, USP1 inh 14.1µM
Cc1cccc(NC(=O)C2CCCN(S(=O)(=O)c3ccc4c(c3)CCCC(=O)N4)C2)c1 (stereo not given)	none (no result: EPAC1 ag, EPAC1 antagonist, EPAC2 antagonist, EPAC2 ag)
Cc1cc2nc3c(=O)[nH]c(=O)[nH]c3nc2c([N+](=O)[O-])c1N	EPAC1 ag 89.1µM, USP1 inh inconclusive
CCCC(=O)N1CCc2cc(OC)c(OC)cc2C1COc1ccccc1OC (stereo not given)	none
Cc1ccc(NC(=O)C2CCCN(c3ncnc4c3nc3n4CCCCC3)C2)c(Br)c1 (stereo not given)	none (no result: EPAC1 ag, EPAC1 antagonist, EPAC2 antagonist, EPAC2 ag)
Cc1cc2ccccn2c1C(=O)c1ccccc1Br	EPAC2 antagonist 12.6µM
CCCCc1nc(SCC(=O)N2CCCC2)c2c(=O)n(C)c(=O)n(C)c2n1	none
CCCCN(Cc1ccccc1)C(=O)c1oc(=O)c2ccccc2c1-c1ccc(C)cc1	none (no result: EPAC1 ag, EPAC1 antagonist, EPAC2 antagonist, EPAC2 ag)
COc1cc(N=C2C(=O)N3c4c(cccc42)C(C)=CC3(C)C)cc(OC)c1	none
CCc1ccc(-c2cn3c(n2)sc2cc(C(=O)NCCc4ccc(OC)cc4OC)ccc23)cc1	none (no result: EPAC1 ag, EPAC1 antagonist, EPAC2 antagonist, EPAC2 ag)
Cc1cc(C)c(NC(=O)Cn2c(=O)nc(-c3ccccc3)c3cc(Cl)ccc32)c(C)c1	none (no result: EPAC1 ag, EPAC1 antagonist, EPAC2 antagonist, EPAC2 ag)
COc1ccc(C(C)=O)cc1COc1ccc(F)cc1	EPAC2 antagonist 56µM
Cc1ccc(C2=NC(=O)/C(=C/c3cc(O)c(O)c(Br)c3)S2)cc1	EPAC1 antagonist 10µM
NC1=C(Br)C(=O)c2ncccc2C1=O	EPAC1 antagonist inconclusive, EPAC2 antagonist inconclusive, USP1 inh 4.5µM
COc1ccc2c(c1)Cc1sc(NC(=O)c3cccc(C)c3)nc1-2	USP1 inh 35.5µM (no result: EPAC1 ag, EPAC1 antagonist, EPAC2 antagonist, EPAC2 ag)
Cc1cc(C)c(S(=O)(=O)/N=C2\C=C(Nc3ccc(C(=O)O)cc3)C(=O)c3ccccc32)c(C)c1	EPAC1 ag 100µM, USP1 inh 14µM
COC(=O)c1ccc(-n2c(C)cc(C(=O)COC(=O)C3=COCCO3)c2C)cc1	none
CCOc1ccccc1CNC(=O)c1cnc2sc(N(CC)CC)nn2c1=O	none (no result: EPAC1 ag, EPAC1 antagonist, EPAC2 antagonist, EPAC2 ag)
Cc1ccccc1OCC(=O)Nc1c(C)ccc2nsnc12	none (no result: EPAC1 ag, EPAC1 antagonist, EPAC2 antagonist, EPAC2 ag)
CN1CCC2(CC1)C1CN(C)CC=C1C(C#N)=C(N)C2(C#N)C#N (stereo not given)	EPAC1 ag inconclusive, USP1 inh 28.2µM!
O=C(NC1CCCC1)c1cccc2c1C(=O)c1ccc(N3CCCCC3)cc1S2(=O)=O	EPAC1 ag inconclusive, EPAC2 ag 56.2µM, USP1 inh inconclusive
Cc1ccc(S(=O)(=O)Nc2ccc(Br)cc2C(NCC(=O)O)c2ccccc2)cc1 (stereo not given)	EPAC1 antagonist inconclusive
CN=CC1=C(O)c2ccccc2C1=O	none
O=C(O)c1ccc(NC2=C(N3CCOCC3)C(=O)c3ccccc3C2=O)cc1	USP1 inh 28µM
O=C1c2ccccc2S(=O)(=O)c2cc(C(=O)N3CCC(O)CC3)ccc21	none
Cc1ccccc1OCCSc1nc2ccc(NC(=O)c3cccc(F)c3)cc2s1	none (no result: EPAC1 ag, EPAC1 antagonist, EPAC2 antagonist, EPAC2 ag)
COc1ccc(S(=O)(=O)NCCc2csc3nc(-c4ccc(OC)c(OC)c4)nn23)cc1C	none (no result: EPAC1 ag, EPAC1 antagonist, EPAC2 antagonist, EPAC2 ag)
Cc1ccc(/C=C(\CCC(=O)O)c2nc3ccccc3s2)cc1[N+](=O)[O-]	EPAC1 antagonist 79.4µM
O=C(O)COc1ccc(NC(=O)C(c2ccccc2)c2ccccc2)cc1	EPAC2 antagonist 20µM
Cc1cc2ccccn2c1C(=O)c1ccc(Cl)c([N+](=O)[O-])c1	EPAC2 antagonist 11.2µM
O=C1c2ccccc2S(=O)(=O)c2cc(N3CCC(C(=O)N4CCCCC4)CC3)ccc21	EPAC1 ag 79.4µM, EPAC2 ag 25.1µM, USP1 inh inconclusive
Cc1ccc(NC2=CC(=O)C(=O)c3ccccc32)c(C)c1	USP1 inh 31.6µM
CCOc1ccc(NC(=O)Cn2nnc(C(=O)OC)c2C(=O)OC)cc1	none (no result: EPAC1 ag, EPAC1 antagonist, EPAC2 antagonist, EPAC2 ag)
Cc1c(N)c(C(C)(C)C)cc(C(C)(C)C)c1[N+](=O)[O-]	none
CCN1CCN(Cc2c(O)ccc3c(=O)c(-c4ccccc4OC)coc23)CC1	none
COCCN(CCOC)Cc1c(O)ccc2c1O/C(=C\c1ccco1)C2=O	none
Cc1ccc(Cl)cc1NC1=C/C(=N\S(=O)(=O)c2cccs2)c2ccccc2C1=O	USP1 inh 3.2µM
COc1ccc(CN2C(=O)C(NC(=O)c3ccccc3C)(C(F)(F)F)N=C2c2ccccc2)cc1 (stereo not given)	none (no result: EPAC1 ag, EPAC1 antagonist, EPAC2 antagonist, EPAC2 ag)
CCc1ccccc1NC(=O)c1cccc(NC(=O)/C=C/c2ccco2)c1	none
CC1CN(S(=O)(=O)c2cccc(C(=O)Nc3ccccc3N3CCOCC3)c2)CC(C)O1 (stereo not given)	EPAC1 ag 25.1µM
COc1ccc(-c2c(-c3cc(OC)cc(OC)c3)n(C)c3ccc(Br)cc23)cc1	none
Oc1ccc(C2=Nn3c(nnc3-c3ccco3)SC2)cc1O	EPAC1 antagonist 44.7µM, EPAC2 antagonist inconclusive
CC(=O)/C(N=Nc1ccc(SC(F)F)cc1)=C(\C)O	none
CCOC(=O)c1c(NC(=O)/C=C\C(=O)O)sc(C)c1-c1ccccc1	none
CC(=Nc1ccc(C)cc1)c1sc2ccccc2c1O	EPAC1 ag inconclusive, EPAC2 ag inconclusive, USP1 inh inconclusive
CC1CCN(Cc2c(O)ccc3c2O/C(=C\c2ccco2)C3=O)CC1	USP1 inh 32µM
COc1cc(/C=C2\SC(c3ccc(C)cc3)=NC2=O)cc(OC)c1O	USP1 inh inconclusive
O=S(=O)(Nc1cc(Sc2ncn[nH]2)c(O)c2ccccc12)c1ccccc1	EPAC1 antagonist inconclusive, EPAC2 antagonist inconclusive, USP1 inh 2.24µM
CC(C)C(C(=O)O)N1C(=O)/C(=C/C=C/c2ccco2)SC1=S (stereo not given)	EPAC1 antagonist 56µM, USP1 inh inconclusive
Cc1cccc(NC(=O)c2sc3nc(-c4ccccc4)cn3c2C)c1C	none (no result: EPAC1 ag, EPAC1 antagonist, EPAC2 antagonist, EPAC2 ag)
O=C(COc1ccc(F)cc1)Nc1ccc2nc(SCC(=O)N3CCOCC3)sc2c1	none (no result: EPAC1 ag, EPAC1 antagonist, EPAC2 antagonist, EPAC2 ag)
Cc1ccc(NC(=O)c2cccc(NC(=O)/C=C/c3ccco3)c2)cc1C	EPAC1 antagonist inconclusive
O=C(Cn1ccc(=O)[nH]c1=O)c1ccc([N+](=O)[O-])o1	EPAC1 ag 100µM, EPAC2 ag inconclusive
COc1cc(CNc2ccc(O)cc2)cc(Br)c1OCc1ccccc1F	EPAC1 antagonist 28.2µM, EPAC2 antagonist inconclusive, USP1 inh inconclusive
O=C(NC1CCCCC1)c1cccc2c1C(=O)c1ccc(N3CCCC3)cc1S2(=O)=O	USP1 inh inconclusive
